Test [1] addresses Aryl hydrocarbon receptor (Homo sapiens) (UniProt P35869). The test can be described thus: qHTS assay to identify small molecule that activate the aryl hydrocarbon receptor (AhR) signaling pathway (AID 743085). Also: nearly all actives have a fitted effect of over 15% in size. Also: potency is read from the fitted curve at half-maximal effect.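 As to activation: HG2L7.5c1 human HepG2 liver cells with stably integrated DRE-driven firefly reporter; series mostly up to about 70 µM.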 A digest of the protocol: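 A multiplexed format paired cell viability (CellTiter-Fluor fluorescence) with AhR-dependent luciferase output (ONE-Glo luminescence) in the same wells of HepG2 DRE-luc cells after 24 h compound exposure at 37C.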
Background: Quantitative high-throughput screening tests each substance at several concentrations.

A short description of test [2]: qHTS assay to identify small molecule that activate the aryl hydrocarbon receptor (AhR) signaling pathway - cell viability counter screen (AID 743086).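 Also: HepG2 liver cells carrying the AhR DRE luciferase reporter; series mostly up to about 70 µM; nearly all actives have a fitted effect of over 45% in size.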 The procedure, abridged:
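HepG2-AhR-luc (HG2L7.5c1) cells, 4000/well, treated 24 h at 37 C with compound; viability measured as CellTiter-Fluor fluorescence after 30 min in the same wells as the luciferase read.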

The target of test [3] is Peroxisome proliferator-activated receptor gamma (Homo sapiens) (UniProt P37231). As to the kind of experiment: qHTS assay to identify small molecule agonists of the peroxisome proliferator-activated receptor gamma (PPARg) signaling pathway (AID 743094; active = well fitted activation curve with a large enough effect in the signal ratio in the repeat runs, not every such curve was filed as active; the % refers to the signal ratio). A digest of the protocol:
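Reporter activation was scored by fluorescence of cleaved LiveBLAzer B/G substrate (1 h, room temperature) in PPARg-bla HEK293H cells previously treated 17 h at 37C with DMSO-dissolved compounds.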

Test [4] in a line: qHTS assay to identify small molecule antagonists of the peroxisome proliferator-activated receptor gamma (PPARg) signaling pathway - cell viability counter screen (AID 743194). Also: nearly all actives have a fitted effect of over 55% in size. The procedure, abridged: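 Cytotoxicity counter screen in PPARg-bla HEK293H cells, same wells as reporter assay. Compounds plus 50 nM rosiglitazone (final) for 17 h at 37 C, then viability read by CellTiter-Glo luminescence.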

Test [5] can be described thus: qHTS assay for small molecule agonists of the antioxidant response element (ARE) signaling pathway (AID 743202; active = well fitted activation curve with a large enough effect in the signal ratio in the repeat runs, not every such curve was filed as active; the % refers to the signal ratio; also: potency is read from the fitted curve at half-maximal effect). A digest of the protocol: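 HepG2 ARE-bla reporter line, 2,000 cells/well; 5 h preincubation 37 C/5% CO2; compound (DMSO) 16 h 37 C; B/G FRET substrate 2 h RT; fluorescence intensity.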
Test [6] can be described thus: qHTS assay for small molecule agonists of the antioxidant response element (ARE) signaling pathway - cell viability counter screen (AID 743203; calls by dose curve; also: nearly all actives have a fitted effect of over 55% in size). A digest of the protocol: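 Viability counter screen: stably transfected ARE-bla HepG2 line, 16 hrs compound exposure at 37C/5% CO2, ATP-based CellTiter-Glo luminescence measured in the reporter wells.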
Test [7] can be described thus: qHTS assay for small molecule activators of the heat shock response signaling pathway - cell viability counter screen (AID 743209). Also: nearly all actives have a fitted effect of over 50% in size. The procedure, abridged:
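Viability of HSE-bla HeLa cells is measured with CellTiter-Glo in the wells already used for the reporter read. Compound exposure lasts 5 h at 37 C, and luminescence is read after 30 min at room temperature.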

Test [8] is described as follows: qHTS assay for small molecule activators of the heat shock response signaling pathway (AID 743210; active = well fitted activation curve with a large enough effect in the signal ratio in the repeat runs, with a control signal flat, not every such curve was filed as active; the % refers to the signal ratio; also: series mostly up to about 63 µM). A digest of the protocol: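 Beta-lactamase reporter read-out: FRET substrate fluorescence after 2.5 h at RT, following 5 h compound treatment at 37 C of HeLa cells carrying HSE-driven bla reporter; quantitative HTS format.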
Test [9] can be described thus: qHTS assay to identify small molecule agonists of the peroxisome proliferator-activated receptor delta (PPARd) signaling pathway - cell viability counter screen (AID 743211). Also: nearly all actives have a fitted effect of over 55% in size. The procedure, abridged:
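Tox21 library compounds, delivered in DMSO, were incubated 17 h with PPARd-bla HEK293H cells; cytotoxicity was taken from CellTiter-Glo luminescence read 30 min after reagent addition.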

Test [10] has as its target Peroxisome proliferator-activated receptor delta (Homo sapiens) (UniProt Q03181). The test can be described thus: qHTS assay to identify small molecule agonists of the peroxisome proliferator-activated receptor delta (PPARd) signaling pathway (AID 743212; calls by dose curve). A digest of the protocol:
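Read-out: beta-lactamase FRET fluorescence after 2 h room-temperature incubation with LiveBLAzer B/G substrate. Cells were HEK293H carrying a UAS-bla reporter for PPARd, treated at 37 C with DMSO-dissolved compounds.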

The target is the same in test [11]. The test can be described thus: qHTS assay to identify small molecule antagonists of the peroxisome proliferator-activated receptor delta (PPARd) signaling pathway (AID 743215; active = well fitted inhibition curve with a large enough effect in the signal ratio in the repeat runs, not every such curve was filed as active; the % refers to the signal ratio;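 also: cells stimulated with agonist L165041 at 300 nM final during compound exposure; series mostly up to about 62 µM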). The procedure, abridged: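 Plated HEK293H PPARd-bla cells rested 5 h at 37 C and 5% CO2. Compound, then agonist L165041 at 300 nM final, was added; 17 h at 37 C followed. Substrate loading, 2 h room temperature, fluorescence measured.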

Test [12] has as its target Bile acid receptor (Homo sapiens) (UniProt Q96RI1). The test can be described thus: qHTS assay to identify small molecule antagonists of the farnesoid-X-receptor (FXR) signaling pathway (AID 743217; active = well fitted inhibition curve with a large enough effect in the signal ratio in the repeat runs, not every such curve was filed as active; the % refers to the signal ratio). A digest of the protocol: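 Screen of the Tox21 10K library in quantitative HTS format using FXR-UAS-bla HEK 293T reporter cells. Agonist chenodeoxycholic acid, 50 uM final, added with compounds; 16 h incubation at 37 °C; beta-lactamase FRET fluorescence measured.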

A short description of test [13]: qHTS assay to identify small molecule agonists of the farnesoid-X-receptor (FXR) signaling pathway - cell viability counter screen (AID 743218). Also: nearly all actives have a fitted effect of over 45% in size. A digest of the protocol:
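Viability of FXR-bla HEK 293T cells is measured by ATP-based CellTiter-Glo luminescence following 16 h compound treatment at 37 C and a prior 2 h room-temperature beta-lactamase substrate step.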

Test [14] has as its target Bile acid receptor (Homo sapiens) (UniProt Q96RI1). The test can be described thus: qHTS assay to identify small molecule agonists of the farnesoid-X-receptor (FXR) signaling pathway (AID 743220; active = well fitted activation curve with a large enough effect in the signal ratio in the repeat runs, not every such curve was filed as active; the % refers to the signal ratio). A digest of the protocol: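 FXR-UAS-bla HEK 293T cells carrying a UAS-driven beta-lactamase reporter were plated for 5 h at 37C/5% CO2, then exposed to DMSO-dissolved Tox21 10K compounds for 16 h at 37C. A LiveBLAzer B/G FRET substrate was loaded for 2 h at room temperature before fluorescence reading.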

Test [15] is described as follows: qHTS assay to identify small molecule antagonists of the farnesoid-X-receptor (FXR) signaling pathway - cell viability counter screen (AID 743221; active = well fitted cell-killing curve with a large enough effect in the repeat runs, not every such curve was filed as active; also: nearly all actives have a fitted effect of over 50% in size). A digest of the protocol:
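Cytotoxicity is taken from ATP luminescence (CellTiter-Glo, 30 min, room temperature) in FXR-bla HEK 293T cells previously incubated 16 h at 37 C with compound and chenodeoxycholic acid at 50 uM final.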

Test [16] can be described thus: qHTS assay to identify small molecule agonists of the vitamin D receptor (VDR) signaling pathway - cell viability counter screen (AID 743224). Also: series mostly up to about 63 µM; nearly all actives have a fitted effect of over 50% in size. A digest of the protocol: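 Compounds were pin-transferred onto VDR-bla cells plated 4 h earlier; following 16 h incubation at 37C, cell viability was quantified by CellTiter-Glo luminescence after 30 min at room temperature.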

The nature of test [17]: qHTS assay to identify small molecule antagonists of the peroxisome proliferator-activated receptor delta (PPARd) signaling pathway - cell viability counter screen (AID 743213). Also: nearly all actives have a fitted effect of over 50% in size. The procedure, abridged: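 In this counter screen, HEK293H cells carrying a UAS-beta-lactamase reporter are co-treated with test compounds and 300 nM L165041 (final) for 17 h at 37 C; cell viability is quantified by CellTiter-Glo luminescence.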

Test [18] concerns the target Vitamin D3 receptor (Homo sapiens) (UniProt P11473). The test can be described thus: qHTS assay to identify small molecule agonists of the vitamin D receptor (VDR) signaling pathway (AID 743222; calls by dose curve). The procedure, abridged:
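Fluorescence from cleaved LiveBLAzer B/G FRET substrate served as readout. VDR-bla cells had been treated 16 h at 37C with test compounds in DMSO, following a 4 h settling period, and substrate was loaded for 2 h at RT.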

Test [19] shares this target. The test can be described thus: qHTS assay to identify small molecule antagonists of the vitamin D receptor (VDR) signaling pathway (AID 743223; active = well fitted inhibition curve with a large enough effect in the signal ratio in the repeat runs, not every such curve was filed as active; the % refers to the signal ratio). The procedure, abridged:
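Quantitative HTS in VDR-bla reporter cells stimulated with 1alpha,25-dihydroxyvitamin D3, 3 nM final. Compound exposure 16 h, 37C, 5% CO2. Read-out: beta-lactamase FRET substrate fluorescence, 2 h RT.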

From PubChem BioAssay (Tox21) come the findings set out here.

Records with an inconclusive call do not appear. A number with no mark means an inactive call. Activity calls are given as the source filed them. Unless noted, calls follow the shape of the dose curve; as a rule, active = well fitted curve in the direction sought with a large enough effect in the repeat runs; inconclusive = weak or mixed curves; inactive = no such curve, though single readings can be large; an effect the other way counts as inactive or inconclusive.
% is scaled to controls: 0 for no effect and ±100 for the full control effect.

Chain of Bile acid receptor (Homo sapiens) (Q96RI1 whole entry, looked up): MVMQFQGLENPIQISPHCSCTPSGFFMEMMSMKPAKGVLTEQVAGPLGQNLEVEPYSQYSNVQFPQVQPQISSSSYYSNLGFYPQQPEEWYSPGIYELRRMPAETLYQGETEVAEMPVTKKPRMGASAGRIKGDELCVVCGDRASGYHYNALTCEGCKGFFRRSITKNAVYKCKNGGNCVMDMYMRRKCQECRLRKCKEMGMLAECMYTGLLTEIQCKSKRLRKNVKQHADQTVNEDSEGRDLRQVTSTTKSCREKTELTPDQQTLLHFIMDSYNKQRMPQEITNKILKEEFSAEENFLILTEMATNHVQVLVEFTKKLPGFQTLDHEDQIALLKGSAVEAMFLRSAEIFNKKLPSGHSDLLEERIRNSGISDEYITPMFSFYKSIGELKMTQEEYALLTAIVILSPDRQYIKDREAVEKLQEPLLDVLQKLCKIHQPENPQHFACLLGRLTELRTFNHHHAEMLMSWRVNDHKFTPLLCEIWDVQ
Chain of Aryl hydrocarbon receptor (Homo sapiens) (P35869 whole entry, looked up): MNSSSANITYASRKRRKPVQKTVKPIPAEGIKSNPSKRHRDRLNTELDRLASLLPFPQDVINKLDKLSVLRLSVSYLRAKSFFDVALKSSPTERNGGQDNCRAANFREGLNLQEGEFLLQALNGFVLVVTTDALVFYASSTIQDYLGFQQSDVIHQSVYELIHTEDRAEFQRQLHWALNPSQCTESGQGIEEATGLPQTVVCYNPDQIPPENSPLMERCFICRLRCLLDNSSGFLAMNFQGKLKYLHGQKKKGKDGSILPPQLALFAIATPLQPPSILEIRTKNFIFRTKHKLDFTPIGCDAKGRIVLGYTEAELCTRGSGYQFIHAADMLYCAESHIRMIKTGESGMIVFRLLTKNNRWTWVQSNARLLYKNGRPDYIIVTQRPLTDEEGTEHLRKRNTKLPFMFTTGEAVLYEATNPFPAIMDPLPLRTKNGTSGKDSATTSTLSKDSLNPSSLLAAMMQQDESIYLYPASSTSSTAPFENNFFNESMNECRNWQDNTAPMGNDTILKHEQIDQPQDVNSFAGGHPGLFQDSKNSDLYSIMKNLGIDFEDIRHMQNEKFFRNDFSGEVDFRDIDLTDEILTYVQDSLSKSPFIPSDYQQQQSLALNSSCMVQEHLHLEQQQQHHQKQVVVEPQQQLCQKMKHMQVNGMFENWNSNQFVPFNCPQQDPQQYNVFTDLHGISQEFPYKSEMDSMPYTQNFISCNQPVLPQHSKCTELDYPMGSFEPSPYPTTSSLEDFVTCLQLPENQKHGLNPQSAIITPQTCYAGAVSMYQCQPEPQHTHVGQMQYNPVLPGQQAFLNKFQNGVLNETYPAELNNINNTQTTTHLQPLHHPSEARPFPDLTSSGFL
Chain of Vitamin D3 receptor (Homo sapiens) (P11473 whole entry, looked up): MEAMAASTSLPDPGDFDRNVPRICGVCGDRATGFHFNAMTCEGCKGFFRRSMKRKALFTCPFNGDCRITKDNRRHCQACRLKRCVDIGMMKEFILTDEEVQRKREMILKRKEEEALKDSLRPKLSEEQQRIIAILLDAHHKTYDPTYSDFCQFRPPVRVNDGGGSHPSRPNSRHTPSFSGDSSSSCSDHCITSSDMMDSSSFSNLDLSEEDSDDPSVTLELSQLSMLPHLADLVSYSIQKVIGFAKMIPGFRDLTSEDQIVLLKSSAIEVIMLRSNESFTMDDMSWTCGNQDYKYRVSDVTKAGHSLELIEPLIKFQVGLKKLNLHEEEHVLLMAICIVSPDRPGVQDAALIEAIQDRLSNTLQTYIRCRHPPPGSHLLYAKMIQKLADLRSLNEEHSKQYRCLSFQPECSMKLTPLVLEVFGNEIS
Chain of Peroxisome proliferator-activated receptor gamma (Homo sapiens) (P37231 whole entry, looked up): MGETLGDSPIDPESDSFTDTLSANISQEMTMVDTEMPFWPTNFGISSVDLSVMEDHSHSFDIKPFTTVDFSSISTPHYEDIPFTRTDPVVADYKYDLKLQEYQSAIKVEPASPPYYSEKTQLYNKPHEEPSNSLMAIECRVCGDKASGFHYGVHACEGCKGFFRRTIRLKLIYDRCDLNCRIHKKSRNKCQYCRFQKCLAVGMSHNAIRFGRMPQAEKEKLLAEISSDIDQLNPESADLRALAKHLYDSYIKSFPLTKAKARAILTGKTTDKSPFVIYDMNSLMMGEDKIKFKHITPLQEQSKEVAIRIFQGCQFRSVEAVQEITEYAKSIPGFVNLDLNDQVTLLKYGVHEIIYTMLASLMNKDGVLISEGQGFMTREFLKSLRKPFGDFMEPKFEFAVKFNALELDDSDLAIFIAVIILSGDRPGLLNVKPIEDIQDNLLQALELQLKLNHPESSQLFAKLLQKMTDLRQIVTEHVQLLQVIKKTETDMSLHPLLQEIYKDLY
Chain of Peroxisome proliferator-activated receptor delta (Homo sapiens) (Q03181 whole entry, looked up): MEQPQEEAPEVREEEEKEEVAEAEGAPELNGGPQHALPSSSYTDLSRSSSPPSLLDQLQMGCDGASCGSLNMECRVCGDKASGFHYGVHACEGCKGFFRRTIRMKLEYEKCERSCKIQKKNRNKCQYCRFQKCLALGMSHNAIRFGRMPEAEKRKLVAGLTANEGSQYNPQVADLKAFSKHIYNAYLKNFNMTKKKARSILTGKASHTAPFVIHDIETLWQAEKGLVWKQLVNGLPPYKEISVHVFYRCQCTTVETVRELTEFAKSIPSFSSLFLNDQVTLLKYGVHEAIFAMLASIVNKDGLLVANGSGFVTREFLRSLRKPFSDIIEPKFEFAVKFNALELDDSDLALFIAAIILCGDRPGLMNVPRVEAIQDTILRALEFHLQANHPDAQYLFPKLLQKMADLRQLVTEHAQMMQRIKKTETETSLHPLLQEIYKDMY

Consider `Cc1cccc(Cl)c1`, for which the Potency result in [1], in test [2], in test [3], in test [5] and in test [7] was “inactive” throughout. The result in [4], in test [6], in test [8], in test [9], in [10] and in [11] was inactive. Moreover, the call in test [12], in [13], in test [14], in [15] and in [16] was inactive.

As to `N[C@@H](Cc1ccc(O)cc1)C(=O)O`, the Potency result in test [1], in test [2] and in test [3] was “inactive” in each case. The values for the activity change, negative = cytotoxicity in test [4], in [9] and in test [15] were 3.31% [at 13.2 µM], 3.38% [at 13.2 µM] and -1.49% [at 13.2 µM], respectively. Moreover, the activation in test [5] was -7.61% [at 8.36 µM]; in [8], 0.612% [at 13.2 µM]; in [18] it was 10.9% [at 13.4 µM]. Further, the viability change, negative = cytotoxic was 19.5% [at 8.36 µM] in [6], 14.5% [at 13.7 µM] in [17] and -2.1% [at 13.2 µM] in [13]. For the same compound, the activity change, negative = inhibition in test [19] was 1.57% [at 6.95 µM].

With `O=NN(CCCl)C(=O)NC1CCCCC1`, the Potency result in test [1], in test [2], in test [3] and in test [5] was “inactive” throughout. The result in [4], in test [6], in test [8], in test [9], in test [10] and in [17] was inactive. Further, the compound was classed as inactive in [11], in test [12], in [13], in test [14], in [15] and in test [16].

As to `Cn1nnc2c(C(N)=O)ncn2c1=O`, the Potency entry in [1], in [2], in test [3] and in test [5] was “inactive” each time. Besides, the result in [4], in test [6], in test [8], in test [10], in [17] and in test [11] was inactive. The compound was classed as inactive in [12], in test [13], in [14], in [15], in [18] and in [19]. Besides, the result in test [16] was inactive.

Consider `Cc1ccc2c(c1)C(=O)c1ccccc1C2=O`, for which the Potency in test [1] is 48.4 µM (active); in [5] it was 54.3 µM (active). Also, the Potency entry in test [2], in [3] and in [7] was “inactive” throughout. Besides, the compound was called inactive in test [4], in [6], in test [8], in test [9], in [10] and in test [11]. Further, the compound was classed as inactive in test [13], in test [15], in [18], in [19] and in test [16].

As for `CCCCCCCCCOC(=O)c1ccccc1C(=O)OCCCCCCCCC`, the Potency entry in test [1], in [2], in test [3] and in [5] was “inactive” throughout. The result in [4], in test [6], in test [9], in test [10], in test [17] and in [12] was inactive. In addition, the compound was classed as inactive in [13], in [14], in [15], in test [18], in test [19] and in test [16].

`CCC[C@@H]1C[C@@H](C(=O)N[C@@H]([C@H]2O[C@H](SC)[C@H](O)[C@@H](O)[C@H]2O)[C@@H](C)O)N(C)C1`: the Potency entry in test [1], in test [2], in test [3] and in test [7] was “inactive” in each case. The compound was called inactive in test [4], in [6], in test [8], in test [9], in [10] and in test [17]. The call in test [13], in test [15] and in test [16] was inactive.

With `CC(C)COC(=O)c1ccccc1`, the Potency entry in test [1], in [2], in test [3] and in test [7] was “inactive” throughout. In addition, the compound was classed as inactive in test [4], in [9], in test [10], in test [17], in [11] and in test [13]. Also, the outcome in [18] and in [19] was inactive.

Consider `Cn1c(=O)c2[nH]c(Br)nc2n(C)c1=O`, for which the Potency result in test [1], in [2], in test [3], in test [5] and in test [7] was “inactive” each time. In addition, the call in test [4], in test [6], in test [8], in test [9], in [10] and in [17] was inactive. Also, the call in test [13], in test [15], in test [18], in test [19] and in test [16] was inactive.
